Screening data: PubChem BioAssay, National Center for Advancing Translational Sciences (NCATS)
HCV inhibitor: inhibitors of hepatitis C virus infection. Huh7.5.1 HCVcc-Cre infection, luciferase reporter, 44 h. Potency, µM (top dose mostly 41.8 µM), hits mostly inhibitors. actives 3.4% (n = 340,000). AID 651820
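Infectious HCV cell culture screen: compound-treated cells (1,000/well, pre-plated 4 h) are infected with HCVcc-Cre at roughly 0.5 moi and grown 44 h. Infection is quantified by luciferase signal after 15 min substrate incubation at room temperature.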
HCMV inh: blocks human cytomegalovirus replication. HFF cells, HCMV-luciferase reporter, 72 h; stronger effect = lower value. activity change, negative = inhibition, % at 57.5 µM. actives 4.5% (n = 410,000). AID 1259415; in the data active = activity change below about -60%; inconclusive = no clear call, values can overlap the other calls; inactive = above about -39%
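Inhibition of viral replication was scored as loss of reporter luminescence in HFFs infected with HCMV-luciferase (MOI 1 PFU/cell) for 72 h; compounds tested at 2 doses, normalized to buffer and Salinomycin controls.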
Pf growth 96h: P. falciparum growth inhibition at 96 hour, primary screen for plastid delayed-death inhibitors. P. falciparum luciferase reporter growth, 96 h. Potency, µM (series often up to 28.7 µM), actives largely listed as inhibitors. actives 6.9% (n = 320,000). AID 504834
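Plates of compound plus infected erythrocytes (2% hematocrit, 0.05% parasitemia final) incubate 96 hours, 37 C, 5% CO2. Detection reagent added; reduced luminescence from the parasites' luciferase reporter flags inhibition.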
Pf growth 48h: inhibits P. falciparum growth in the first generation, 48 h; P. falciparum luciferase growth in erythrocytes, 48 h; Potency, µM (highest dose often 28.7 µM), hits mostly inhibitors; actives 5.9% (n = 310,000); AID 504832
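Luciferase-expressing P. falciparum in infected erythrocytes (2% hematocrit, 0.1% parasitemia final) in RPMI 1640/0.5% Albumax were exposed to compound for 48 hours at 37 C, 5% CO2; growth read as luminescence.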
Shiga toxin inh: blocks Shiga toxin action in Vero cells; actives 9.2% (n = 290,000); inhibition, % at 38.7 µM; Vero cells, Shiga toxin protein synthesis inhibition reporter; in the data active = inhibition mostly above about 28%, no sharp cut-off; inactive = mostly below about 43%
CHX counter: counter-screen hit for Shiga toxin inhibitors, cycloheximide. actives 12% (n = 300,000). cell reporter, cycloheximide protein synthesis inhibition counterscreen. max response, %; in the data active = max response mostly above about 13%, no sharp cut-off; inactive = mostly below about 14%; note: read at 38.3 µM for the half of the compounds with a filed dose
A number is an active result; . = inactive; ? = inconclusive; / = no result shown; + = active, no number; [ ] = dose if it differs, or a comment. In the library only some 21% were active in any assay of this set; here they are far more common. Unless noted, calls come from the whole dose curve; as a rule, active = well fitted inhibition curve with a large enough effect; inconclusive = small, poorly fitted or top-dose-only effect, or another doubt; inactive = no such curve, though single readings can be large or run the other way.

SMILES	HCV inhibitor	HCMV inh	Pf growth 96h	Pf growth 48h	Shiga toxin inh	CHX counter
Clc1ccc(N2N=C(c3cccs3)CC2c2ccco2)cc1 (centres undefined)	.	.	2.6µM	.	.	37
CCOc1ccccc1NC(=O)c1cnc(NS(=O)(=O)c2ccccc2)nc1	.	.	?	.	.	.
Cc1ccc(-n2c(SCc3ccccc3)nc3c([nH]c4ccccc43)c2=O)cc1	/	.	/	/	/	/
O=C(CSc1cn(CC(=O)N2CCCCC2)c2ccccc12)Nc1ccc(C(F)(F)F)cc1	/	.	/	/	/	/
O=C(C[N+]1(CC#Cc2ccccc2)CCOCC1)c1ccccc1	.	.	.	13µM	.	.
O=C(Nc1ccc(NC(=O)c2ccccc2F)cn1)c1ccco1	.	.	.	.	.	18
C#CCOCCOCCOCCNc1nc(N2CCN(C(=O)CCCCCCCCCCNC(=O)[C@@H](CCC(=O)O)n3cc(CCCCCN)nn3)CC2)nc(N2CCN(C(=O)CCCCCCCCCCNC(=O)[C@H](CO)n3cc(CCCCCN)nn3)CC2)n1	.	/	5.9µM	2.1µM	/	/
CNC(=O)N1CCC(C(=O)c2c(C)c(C)c(C)c(C)c2C)CC1	.	.	?	?	.	.
CCc1nc2ccccc2[nH]1	.	.	.	/	.	.
C/C(=N\NC(=O)c1ccc(F)cc1)c1cccc(NC(=O)c2ccco2)c1	?	.	?	.	.	.
CC(C)c1nn2c(=O)cc(COC(=O)c3ccccc3NC(=O)COc3ccccc3)nc2s1	/	.	/	/	/	/
CC(c1nnc(SCC(=O)Nc2cc([N+](=O)[O-])ccc2F)n1Cc1ccccc1)N(C)C (centres undefined)	.	.	5.2µM	8.3µM	.	.
O=C1N2CCSC2=NC1(NS(=O)(=O)c1ccccc1)C(F)(F)F (centres undefined)	.	.	1µM	.	.	.
CCc1cccc(Nc2cc(C)nc3ncnn23)c1	.[8.37 µM]	.	?	?	.	.
CCC(=O)N(Cc1cc2cc(C)c(C)cc2[nH]c1=O)C1CCCCC1	.	.	.	?	.	.
CSc1ccc(CN(C)C(=O)CNC(=O)c2ccc3c(c2)OCO3)cc1	.	.	8.3µM	4.1µM	/	/
CSc1ccc(CCCCCCOC(=O)C(C)(C)C)cc1	.	.	.	.	/	/
COc1ccc(C(C)NC(=S)NCc2ccc(F)cc2)cc1OC (centres undefined)	.	.	.	?	.	.
COc1ccc(C(=O)NC(=S)N2CCN(C)CC2)cc1Br	.	.	.[1.15 µM]	.	.	.
COc1ccc(C(=O)C[n+]2ccc3c(c2)nc(-c2ccccc2)n3C)cc1	.	-90.8	.	2.33µM	.	.
CCn1cc(C(C)NC(=O)Nc2ccc3c(c2)OCO3)c(C)n1 (centres undefined)	.	.	?	.	.	.
CCN1CCN(C(=O)/C=C/c2c(F)cccc2Cl)CC1	.	.	.	.	14.9	.
CC(C)(C)S(=O)(=O)c1ccccc1C(=O)O	.	.	9.3µM	.	.	.
Cc1ccccc1C(=O)NNC(=O)c1cc(S(=O)(=O)N2CCOCC2)ccc1C	.	.	.	.	/	/
CC(C)C(=O)Nc1ccc(C(=O)N/N=C/c2cc(Br)cc(Br)c2O)cc1	?	-78.2	?	?	.	.
SMILES	HCV inhibitor	HCMV inh	Pf growth 96h	Pf growth 48h	Shiga toxin inh	CHX counter
CNC(=O)C1CC(=O)N(CCc2ccccc2)C(=Nc2ccc(OC)cc2)S1 (centres undefined)	.	.	.	?	.	.
O=C(Nc1ccc(Cl)cc1)c1cccc(N2C(=O)C3C4CCC(C4)C3C2=O)c1 (centres undefined)	?	?	?	?	52	23
O=C(c1ccccc1)c1ccc(N2CCNCC2)cc1	?	/	/	.	+	34.0
CCCCC(=O)NC(NC(=O)CCCC)c1ccc(OCC(C)C)c(OC)c1	.	.	.	.	.	.
CCC(=O)Nc1cccc(C(=O)/C=C/c2ccc(F)cc2)c1	10µM	-99	?	?	.	17
CCOc1cc(-c2nnc(NC(=O)C3=COCCO3)o2)cc(OCC)c1OCC	?	.	?	?	/	/
O=C(CCC(=O)Nc1ccc(Br)cc1)N/N=C/c1ccc(O)cc1	.	.	?	.	.	.
COc1ccc(Cc2nnc(NC(C)=O)s2)cc1	.	.	?	.	.	.
CC(=O)NCCC(=O)Nc1nc2ccc(Oc3ccccc3)cc2s1	.	.	.	.	101	62
COc1ccc(S(=O)(=O)N2CCC(C(=O)NCCC(=O)Nc3nccs3)CC2)cc1	.	.	?	.	.	.
COc1ccc(Br)cc1/C=C/c1ccc2cccc(O)c2n1	?	.	?	2.1µM	.	.
CCCOC1CCCN(C(=O)CCc2nnc(Cc3cccc(C)c3)o2)C1 (centres undefined)	.	.	.	.	94.8	47.3
CCOC(=O)CCCCCC(=O)Nc1ccc2c(c1)CC(=O)N([C@H](C)CO)C[C@@H](C)[C@H](CN(C)Cc1ccc3c(c1)OCO3)O2	.	.	/	/	/	/
O=c1oc2ccccc2c(N2CCN(c3ccccc3F)CC2)c1CN1CCCC1	/	.	/	/	/	/
O=C(O)Cc1csc(-c2ccc(Cl)cc2)n1	/	.	.	.	/	/
C=CCn1c(SCCCc2ccccc2)nc2c1c(=O)[nH]c(=O)n2C	?	.	4.15µM	?	.	.
CCC(=O)N1N=C(c2ccc(C)cc2)CC1c1ccco1 (centres undefined)	.	.	.	.	.	.
N#Cc1ccc(C2=NC(C(F)(F)F)(C(F)(F)F)c3c(n(Cc4ccco4)c(=O)[nH]c3=O)N2)cc1	.	-85	?	?	.	.
COc1ccc(-n2c(COc3cccc4ccccc34)nnc2SCC#N)cc1	?	.	.	13.1µM	.	.
COc1ccccc1CN(Cc1cc2c(C)ccc(C)c2[nH]c1=O)Cc1nnnn1Cc1ccco1	.	.	/	4.7µM	.	.
O=C(Nc1cccc(Cl)c1)Nc1nnc(CC2=CCCCC2)s1	?	-98	?	15µM	.	.
CC1CCC(NC(=O)C2CC(=O)N(c3ccc(Cl)cc3)C2)CC1 (centres undefined)	.	.	?	.	.	.
O=c1c2c3c(sc2n2cnnc2n1-c1ccccc1)N(Cc1ccccc1)CCC3	.	/	4.1µM	?	.	.
CCc1ccc2nc(N3C(=O)C(O)=C(C(=O)c4ccco4)C3c3cccs3)sc2c1 (centres undefined)	?	/	.	.	59	29
Cc1ccc(/C=N/Nc2ccc(Cl)nn2)cc1	.	.	.	.	44.7	13.2
SMILES	HCV inhibitor	HCMV inh	Pf growth 96h	Pf growth 48h	Shiga toxin inh	CHX counter
CC1(C)CC(=O)C=C(N2CCNCC2)C1	.	.	.	.	.	.
CC1=CC(=O)C(C(C)C)=CC1=NC(=O)c1ccc(C)cc1	.	.	.	?	.	.
CCOc1ccc(CC(=O)NCCc2csc(-c3ccc(Cl)cc3)n2)cc1	/	.	/	/	/	/
Cc1ccc(-n2nc(C)c3c(C)c(CCC(=O)NCc4ccccc4Cl)c(C)nc32)cc1C	/	.	/	/	/	/
Cc1cc(C)nc(N/N=C2/CCSc3ccc(F)cc32)n1	.	.	10µM	?	.	.
COc1cc(C(=O)NCc2cc3ccccc3n2C)cc(OC)c1OC	.	.	.	.	/	.
O=C(N/N=C\c1ccncc1)c1ccc(Br)s1	?	.	.	.	.	13
